Measurements as given in PubChem BioAssay (NCATS).
Inconclusive results are not listed. Entries that show only a call come without a potency. Activity calls are given as the source filed them. The call rests on the fitted dose curve; in most records, active means well fitted inhibition curve with a large enough effect; inconclusive means small, poorly fitted or top-dose-only effect; inactive means flat fitted curve, though single readings scatter.

Test system: 3D7
Test: qHTS profiling for inhibitors of Plasmodium falciparum proliferation (AID 504749); further: nearly all actives have a fitted effect of over 60% in size
Conditions: P. falciparum in erythrocytes, SYBR Green DNA, 72 h; series mostly up to 28.7 µM
Summary of the method: (§1)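 In a 72 h erythrocytic culture (37 C, humidified, 5% CO2) at 2.5% hematocrit and 0.3% starting parasitemia, compounds were tested; SYBR Green I in detergent lysis buffer stained parasite DNA overnight.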
Potency means the concentration at half of the fitted maximal effect.

Row | Compound | Potency
1 | CN1CC(=O)N2C(Cc3c([nH]c4ccccc34)[C@H]2c2ccc3c(c2)OCO3)C1=O (stereo not given in full) | inactive
2 | O=C1C(CCC(O)c2ccc(F)cc2)C(c2ccc(O)cc2)N1c1ccc(F)cc1 (stereo not given) | inactive
3 | COc1ccnc(CS(=O)c2nc3ccc(OC(F)F)cc3[nH]2)c1OC (stereo not given) | inactive
4 | CC(C)CN(C[C@@H](O)[C@H](Cc1ccccc1)NC(=O)O[C@H]1CO[C@H]2OCC[C@H]21)S(=O)(=O)c1ccc(N)cc1 | inactive
5 | COc1c(C)c2c(c(O)c1CC=C(C)CCC(=O)OCCN1CCOCC1)C(=O)OC2 | 11.2 µM (active)

Test system: 7G8
Test: as above
Conditions: P. falciparum in erythrocytes, SYBR Green DNA, 72 h; series mostly up to 28.7 µM
Summary of the method: as §1

Row | Compound | Potency
6 | CN1CC(=O)N2C(Cc3c([nH]c4ccccc34)[C@H]2c2ccc3c(c2)OCO3)C1=O (stereo not given in full) | 10 µM (active)
7 | O=C1C(CCC(O)c2ccc(F)cc2)C(c2ccc(O)cc2)N1c1ccc(F)cc1 (stereo not given) | inactive
8 | COc1ccnc(CS(=O)c2nc3ccc(OC(F)F)cc3[nH]2)c1OC (stereo not given) | inactive
9 | CC(C)CN(C[C@@H](O)[C@H](Cc1ccccc1)NC(=O)O[C@H]1CO[C@H]2OCC[C@H]21)S(=O)(=O)c1ccc(N)cc1 | 12.6 µM (active)
10 | COc1c(C)c2c(c(O)c1CC=C(C)CCC(=O)OCCN1CCOCC1)C(=O)OC2 | 4.47 µM (active)

Test system: AA1029
Test: as above
Conditions: P. falciparum in erythrocytes, SYBR Green DNA, 72 h; series mostly up to 28.7 µM
Summary of the method: as §1

Row | Compound | Potency
11 | CN1CC(=O)N2C(Cc3c([nH]c4ccccc34)[C@H]2c2ccc3c(c2)OCO3)C1=O (stereo not given in full) | inactive
12 | O=C1C(CCC(O)c2ccc(F)cc2)C(c2ccc(O)cc2)N1c1ccc(F)cc1 (stereo not given) | inactive
13 | COc1ccnc(CS(=O)c2nc3ccc(OC(F)F)cc3[nH]2)c1OC (stereo not given) | inactive
14 | CC(C)CN(C[C@@H](O)[C@H](Cc1ccccc1)NC(=O)O[C@H]1CO[C@H]2OCC[C@H]21)S(=O)(=O)c1ccc(N)cc1 | inactive
15 | COc1c(C)c2c(c(O)c1CC=C(C)CCC(=O)OCCN1CCOCC1)C(=O)OC2 | 10 µM (active)

Test system: AS120
Test: as above
Conditions: P. falciparum in erythrocytes, SYBR Green DNA, 72 h; series mostly up to 28.7 µM
Summary of the method: as §1

Row | Compound | Potency
16 | CN1CC(=O)N2C(Cc3c([nH]c4ccccc34)[C@H]2c2ccc3c(c2)OCO3)C1=O (stereo not given in full) | inactive
17 | O=C1C(CCC(O)c2ccc(F)cc2)C(c2ccc(O)cc2)N1c1ccc(F)cc1 (stereo not given) | inactive
18 | COc1ccnc(CS(=O)c2nc3ccc(OC(F)F)cc3[nH]2)c1OC (stereo not given) | inactive
19 | CC(C)CN(C[C@@H](O)[C@H](Cc1ccccc1)NC(=O)O[C@H]1CO[C@H]2OCC[C@H]21)S(=O)(=O)c1ccc(N)cc1 | inactive
20 | COc1c(C)c2c(c(O)c1CC=C(C)CCC(=O)OCCN1CCOCC1)C(=O)OC2 | 7.94 µM (active)
